Data on 102 compounds can be found in PubChem BioAssay AID893 (National Center for Advancing Translational Sciences (NCATS), 2007).

Molecules are shown by their SMILES. Screen size: about 75,000 compounds; about 5,700 (7.6%) were called active. Entries that show only a call come without a potency. Not shown: some 7% with an inconclusive outcome. Calls come from the whole dose curve; as a rule, active = well fitted inhibition curve with a large enough effect; inconclusive = small, poorly fitted or top-dose-only effect; inactive = no such curve, though single readings can be large or run the other way. For the sample, actives were picked, then their nearest neighbours and some compounds at random.
Potency is the fitted concentration of half-maximal effect.

This assay deals with 3-hydroxyacyl-CoA dehydrogenase type-2 (Homo sapiens) (UniProt Q99714). Briefly: qHTS Assay for Inhibitors of HSD17B4, hydroxysteroid (17-beta) dehydrogenase 4.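 Note: the protocol describes HADH2 (HSD17B10) and not the HSD17B4 of the title; nearly all actives have a fitted effect of over 70% in size.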 Conditions: recombinant HSD17B10, NADH fluorescence kinetic; series mostly up to 57.1 µM. The method, boiled down:
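20 nM HADH2, pH 9.0 Tris/Tween; cpd preinc 15 min RT; start w/ 1 mM NAD+ + 90 uM b-hydroxybutyryl-CoA; kinetic fluor ex360/em450 q30s x 4 min; delta last-first.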
In general terms: In qHTS, concentration-response curves come from the screen itself.
As to `O=C(OCc1nnc(-c2ccccc2)o1)c1ccc2c(c1)C(=O)N(CCc1ccccc1)C2=O`, the Potency result is “inactive”.

On to `CC(=O)OCC1OC(C#Cc2ccccc2Cl)C=CC1OC(C)=O` (configuration not stated), for which the activity change, negative = inhibition was -6.58% [at 11.4 µM] (inactive).

Consider `Cc1nc2cnc(N3CCN(C)CC3)nc2n(CCC#N)c1=O`, for which the Potency is 31.6 µM (active).

Turning to `O=C(O)[C@H](CCc1ccccn1)c1ccccc1`, the activity change, negative = inhibition is 1.79% [at 11.4 µM] (inactive).

As for `COC(=O)c1ccc(/C=N\n2c(C)nnc2C)cc1`, the Potency result was “inactive”.

Take `COCCCn1c2nc3ccccc3nc2c2c(=O)n(Cc3ccc(Cl)cc3)c(C)nc21`: the Potency is 2 µM (active).

Take `CCn1c(SCC(=O)NCC2CCCO2)nc2cc(S(=O)(=O)N3CCCCC3)ccc21` (configuration not stated): the Potency result is “inactive”.

Turning to `Cc1cccc(NC(=O)CSc2nc3c(c(=O)[nH]2)CCC3)c1C`, the Potency result is “inactive”.

Consider `Cc1cc(C)c2c(n1)nn1c(N3CCOCC3)cc(C)nc21`, for which the Potency was 12.6 µM (active).

As to `CCOC(=O)CSc1nnc(CNC(=O)Cc2ccccc2)n1-c1ccccc1OC`, the Potency entry is “inactive”.

Take `O=C(NCc1ccco1)c1nc(-c2ccccc2)n(-c2ccccc2)n1`: the Potency entry was “inactive”.

Consider `Cc1cnc(NC(=O)CSc2nnc(-c3ccccc3)n2Cc2ccccc2)s1`, for which the Potency result is “inactive”.

In the case of `N#CCCN1CCN(S(=O)(=O)c2ccc(S(=O)(=O)NC3CCCCC3)cc2)CC1`, the Potency result was “inactive”.

With `CCOc1ccc(CCNC(=O)C2CCN(c3ccc(N4CCOCC4)nn3)CC2)cc1OCC`, the Potency was 25.1 µM (active).

For the compound `COc1ccc(OC)c2[nH]c(=O)c(CCNC(=O)C(C)(C)C)cc12`, the Potency result is “inactive”.

As for `CCOC(=O)c1cc(-c2nnc(-c3cc(OC)c(OC)c(OC)c3)o2)c(C)nc1C`, the Potency was 31.6 µM (active).

In the case of `CC(C)(C)n1nnnc1C(c1cccs1)N(Cc1cccnc1)CC1CCCO1` (configuration not stated), the Potency entry is “inactive”.

Turning to `Cc1ccc(NC(=O)CCNS(=O)(=O)c2ccc3c(c2)oc(=O)n3C)cc1C`, the Potency entry was “inactive”.

As to `COc1ccc(-c2oc3cc(OC)ccc3c2C(=O)c2ccc(C#N)cc2)cc1`, the Potency result is “inactive”.

`Nc1nc2[nH]c(=O)c(=O)[nH]c2c(=O)[nH]1`: the Potency entry was “inactive”.

Take `Cc1ccc2oc(=O)ccc2c1`: the Potency result is “inactive”.

As for `c1ccc(-n2ncc3c2ncn2c(CSc4nc5ccccc5s4)nnc32)cc1`, the Potency result was “inactive”.

Regarding `CCOC(=O)CN(C(=O)CN1CCOCC1)c1ccc(Br)cc1`, the Potency result is “inactive”.

As to `CCOC(=O)N1CCC(Nc2c(NCCN3CCN(c4cccc(Cl)c4)CC3)c(=O)c2=O)CC1`, the Potency result was “inactive”.

On to `O=C(Cl)c1ccc([N+](=O)[O-])cc1`, for which the Potency result was “inactive”.

On to `Cc1cc(NS(=O)(=O)c2ccccc2)no1`, for which the Potency result was “inactive”.

Turning to `COc1cccc(C(=O)c2cc3ccc(O)cc3oc2=O)c1`, the Potency result is “inactive”.

With `Cc1cc(C)cc(N)c1`, the Potency entry is “inactive”.

As for `CCc1ccc2oc(-c3ccc(N)cc3)nc2c1`, the Potency is 25.1 µM (active).

As for `FC(F)(F)c1ccc(CN2C[C@@H]3C(c4ccccc4)C4(c5ccccc5)CC3(C4)[C@H]2c2ccccc2)cc1` (some centres not stated), the Potency result was “inactive”.

With `CCC(=O)Nc1ccc(C(=O)Nc2ccc3c(c2)C(=O)N(CC2CCCO2)C3=O)cc1` (configuration not stated), the Potency was 31.6 µM (active).

Take `CC(=O)OCC(=O)[C@@]1(O)CCC2C3CCC4=CC(=O)CC[C@@]4(C)[C@]3(F)C(O)C[C@]21C` (some centres not stated): the Potency entry is “inactive”.

Turning to `COCCn1c(=O)c(CCc2ccccc2)nc2cncnc21`, the Potency entry is “inactive”.

As to `Oc1ccc2c(c1)OCC1c3cc4c(cc3OC21)OCO4` (configuration not stated), the Potency result was “inactive”.

Consider `Cc1ccc2nc(CC(=O)c3ccc4ccccc4c3)c(=O)[nH]c2c1`, for which the activity change, negative = inhibition was 5.47% [at 11.4 µM] (inactive).

As to `N#CC1=C(N)Oc2cc(O)ccc2C1C1CCCCC1` (configuration not stated), the Potency entry was “inactive”.

In the case of `C=CCn1c(COc2cccc3cccnc23)nnc1SCC(=O)OC`, the Potency is 31.6 µM (active).

For the compound `COC(=O)c1ccc(NC(=O)CSc2nnc(Cc3cccn3C)n2-c2ccc(F)cc2)cc1`, the Potency result is “inactive”.

As to `O=C(CN(CC1CCCO1)C(=O)CNS(=O)(=O)c1ccccc1)NCc1ccccc1` (configuration not stated), the Potency entry is “inactive”.

Consider `CCOC(=O)C1C(=O)C=C(c2ccc(OC)cc2)CC1c1ccco1` (configuration not stated), for which the Potency is 20 µM (active).

As to `O=C(O)c1ccc(-n2cccc2)cc1O`, the Potency was 31.6 µM (active).

As to `O=C(c1cc(-c2cccs2)on1)N1CCCCC1`, the Potency entry was “inactive”.

Turning to `CCOC(=O)c1sc(=S)n2c1[nH]c(=O)c1ccc(C(=O)OC)cc12`, the Potency is 20 µM (active).

For `Fc1ccc2nc(N3CCCCC3)sc2c1`, the Potency entry is “inactive”.

For the compound `Nc1ncn(C2OC(CO)C(O)C2O)c(=O)n1` (configuration not stated), the Potency result is “inactive”.

Take `CC1CCCN(Cc2nc3c(c(=O)n(C)c(=O)n3C)n2CC(=O)c2ccccc2)C1` (configuration not stated): the Potency entry is “inactive”.

For `Cc1cccc2cc(CN(Cc3nnnn3Cc3ccccc3)C3CCCC3)c(=O)[nH]c12`, the Potency was 31.6 µM (active).

Turning to `COC(=O)CCCCCN1C(=O)NC(c2ccc(-c3ccccc3)cc2)C(C(=O)OCc2ccccc2)=C1C` (configuration not stated), the Potency entry was “inactive”.

With `c1ccc(-c2oc3ncnc(N4CCOCC4)c3c2-c2ccccc2)cc1`, the Potency was 10 µM (active).

`Cn1cc(-c2nc3cncnc3n(-c3ccccc3)c2=O)c2ccccc21`: the Potency result was “inactive”.

On to `CCC[C@@H]1C[C@@]1(CCC)C(NS(=O)(=O)c1cccc2cccnc12)c1ccc(Cl)cc1` (some centres not stated), for which the Potency result was “inactive”.

In the case of `Brc1cccc(-c2nnc3n2CCC3)c1`, the Potency entry was “inactive”.

Turning to `CCc1ccc(N(CC)c2ncnc3nc[nH]c23)cc1`, the Potency result was “inactive”.

As to `COCCNc1ncnc2ccc(-c3ccccc3CN(C)C)cc12`, the Potency result was “inactive”.

Consider `COc1ccc2c(=O)cc(-c3ccccc3)oc2c1O`, for which the Potency result is “inactive”.

For `Cc1ccc(Cn2c(NC(=O)c3ccco3)nc3ccccc32)cc1`, the Potency was 15.8 µM (active).

For the compound `CC(C)c1ccc(-c2nn[nH]n2)cc1`, the Potency result is “inactive”.

Turning to `Cc1ccc(Br)cc1`, the Potency result was “inactive”.

In the case of `N#Cc1c2c(c(N3CCN(CCO)CC3)n3c1nc1ccccc13)CCCC2`, the Potency entry is “inactive”.

`Cc1ccc(-c2cc(C(F)(F)F)n3nc(C(=O)N4CCCC4)cc3n2)cc1`: the Potency was 20 µM (active).

As to `CCCCC(CC)CN` (configuration not stated), the Potency entry was “inactive”.

Regarding `CCn1c(=N)c(S(=O)(=O)c2ccc(F)cc2)cc2c(=O)n3ccccc3nc21`, the Potency result was “inactive”.

Consider `O=C(CC1OC(=O)c2ccccc21)NC1CCCCC1` (configuration not stated), for which the Potency result was “inactive”.

With `COC(=O)CSc1nc(C2CC2)nc2ccccc12`, the Potency result was “inactive”.

On to `O=C(COc1ccc(S(=O)(=O)NCCc2ccccc2)cc1)N1CCCC1`, for which the Potency result is “inactive”.

As for `Cc1noc(/C=C/N(C)C)c1S(=O)(=O)N1CCCC(C(=O)NCc2ccco2)C1` (configuration not stated), the Potency result was “inactive”.

With `CCCc1nnc(NC(=O)c2cc(OC)cc(OC)c2)s1`, the Potency result was “inactive”.

As for `OC(COc1cccc(OCC(O)CN2CCCC2)c1)CN1CCCC1` (configuration not stated), the Potency result was “inactive”.

`CCOC(=O)c1c(NC(=O)c2ccc(Br)o2)sc2c1CCCC2`: the Potency is 25.1 µM (active).

Regarding `Cc1csc(NC(=O)NC2(C(F)(F)F)Oc3ccccc3O2)n1`, the Potency was 25.1 µM (active).

Turning to `Cc1ccc2c(c1)N(CCCC(=O)NCc1cccnc1)C(=O)CO2`, the Potency result is “inactive”.

In the case of `CC[C@]1(C)CC(=O)NC1=O`, the Potency entry is “inactive”.

With `CCOC(=O)Cn1c(CN(Cc2ccccc2)Cc2ccccc2)nc2c1c(=O)[nH]c(=O)n2C`, the Potency entry is “inactive”.

For `COc1ccccc1N1CCN(CCN2C(=O)c3ccccc3C(C)(C)C2=O)CC1`, the Potency result is “inactive”.

`c1ccc2c(Nc3ccncc3)nc(-c3ccc4c(c3)OCO4)nc2c1`: the Potency was 25.1 µM (active).

Turning to `O=C(Nc1nc(-c2ccc3c(c2)OCO3)cs1)c1ccncc1`, the Potency entry was “inactive”.

As to `CN(C(=O)COc1nnc(-c2cccs2)c(-c2cccs2)n1)c1ccccc1`, the Potency entry was “inactive”.

For the compound `Cc1ccc(S(=O)(=O)NCc2nc3ccccc3c(=O)n2N)cc1`, the Potency result was “inactive”.

For `O=C(NCc1ccco1)c1cccn2c(=O)c3cc(Br)ccc3nc12`, the Potency was 25.1 µM (active).

With `Cn1c(CNC(=O)C(C)(C)C)nc2ccccc21`, the Potency entry was “inactive”.

With `Cc1ccc(Cn2ccc(NC(=O)c3cc(C(C)C)on3)n2)cc1`, the Potency result is “inactive”.

With `CCOC(=O)c1cc(C)sc1NC(=O)C1CCC1`, the Potency entry was “inactive”.

Turning to `C#CCNc1nc(C(C)C)nc2c1nnn2Cc1ccccc1F`, the Potency result was “inactive”.

Consider `Oc1cc(O)c2c(c1)OC(c1ccc(O)c(O)c1)C(O)C2` (configuration not stated), for which the Potency entry was “inactive”.

`COc1ccc(C2CC(=O)c3c(O)cc(OC4OC(COC5OC(C)C(O)C(O)C5O)C(O)C(O)C4O)cc3O2)cc1O` (configuration not stated): the Potency entry is “inactive”.

With `CCc1ccc(Nc2ncc3c(n2)CC(c2ccco2)CC3=O)cc1` (configuration not stated), the Potency is 20 µM (active).

As to `Cc1ccc(S(=O)(=O)N2CC(=O)Nc3ccccc32)cc1C`, the Potency result is “inactive”.

As for `CC(C)(C)c1cc(C(=O)NCc2cccnc2)ccn1`, the Potency entry is “inactive”.

In the case of `Cc1nc2cnc(N3CCNCC3)nc2n(CCc2ccccc2)c1=O`, the Potency was 25.1 µM (active).

With `O=C(c1cc(C(F)(F)F)cc(C(F)(F)F)c1)N1CCC2(CCCN(c3ccccn3)C2)CC1`, the Potency result is “inactive”.

`COc1ccccc1Nc1ncc(C(C)=O)c(C)n1`: the Potency entry was “inactive”.

As for `O=C(c1cnccn1)N1CCC[C@@]2(CCN(Cc3ccncc3)C2)C1`, the Potency entry was “inactive”.

With `Cc1ccc(CNC(=O)C2CCCN(S(C)(=O)=O)C2)cc1` (configuration not stated), the Potency result was “inactive”.

Take `CCN(CC)C(=O)CSc1nnc(-c2cccc(OC)c2)o1`: the Potency result is “inactive”.

With `O=C1CC(c2cccc(Br)c2)C2=C(CCCC2=O)N1` (configuration not stated), the Potency result is “inactive”.

Regarding `CC(C)CN1CCc2nc(-c3ccccc3)c3c(c2C1)COC(C)C3` (configuration not stated), the activity change, negative = inhibition was -2.26% [at 11.4 µM] (inactive).

With `C[C@@H](C(=O)Nc1ccc2ccccc2c1)[C@@H]1C[C@@]1(C)[C@@H](NC(=O)c1cccnc1)c1ccccc1`, the Potency entry is “inactive”.

Turning to `CCc1ccc(N2CC(C(=O)NC3=NCCS3)CC2=O)cc1` (configuration not stated), the Potency entry is “inactive”.

Consider `BrC1C(Br)C(Br)C(Br)C(Br)C1Br` (configuration not stated), for which the Potency entry is “inactive”.

In the case of `COc1ccc(C(=O)n2nc(-c3ccc(Cl)cc3)nc2N)cc1OC`, the Potency result was “inactive”.

As for `CCCC[C@@H]1C[C@H]1C(NC(=O)c1ccco1)c1ccc(C(=O)OC)cc1` (some centres not stated), the Potency result was “inactive”.

As to `Cc1cc(C)c2[nH]c(=O)c(C(c3nnnn3Cc3ccc4c(c3)OCO4)N3CCCC3)cc2c1` (configuration not stated), the Potency result was “inactive”.
